Compound activity from PubChem.
Beta cell apopt = blocks beta cell apoptosis | INS-1E cytokine-induced death, ATP luminescence, 48 h; percent of positive-control rescue, neutral wells zero | protection from apoptosis, % (no concentration beside the values) | hit rate 0.8% among 300,000;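 active = Every replicate reaches about 75%, or at least half do and their mean reaches it too, limit read from the data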;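 also: higher means more ATP so stronger rescue from cytokine killing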
Calb FLC = affects C. albicans growth with fluconazole; C. albicans CaCi-2 (fluconazole-resistant clinical isolate) + fluconazole, Alamar Blue growth, 48 h; growth inhibition, % (concentration not given with the values); hit rate 0.57% among 300,000; AID 1979;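 active = growth inhibition above about 58% in most replicates, limit read from the data, passing the limit was not always enough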;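 also: all wells also contain fluconazole at 8 µg/ml as a sub-toxic cotreatment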
CSC inhib = blocks cancer stem cells | hit rate 1.1% among 300,000 | AID 2717 | cancer stem cell-like cells viability, luminescence | inhibition, % at 7.5 µM; in the data active = inhibition above about 75%; tested in HMLE shEcad cells
PP5 primary = inhibitors of human protein phosphatase 5 (PP5) | AID 1987 | hit rate 0.18% among 320,000 | inhibition, % at 6.7 µM | purified PP5c, OMFP substrate fluorescence | P53041;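 active = inhibition above the campaign's mean inhibition across all tested compounds plus 3 SD, cut at about 9.5% in these data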
PP1 counter = counter-screen for PP5 inhibitors: inhibitors of human PP1-alpha; purified PP1alpha, OMFP fluorescence; inhibition, % at 6.7 µM; hit rate 0.9% among 320,000;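 active = inhibition above the mean inhibition of all tested compounds plus 3 SD, computed separately for each screening campaign, cut at about 15% in these data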
Mdm2-MdmX inh = inhibitors of human Mdm2/MdmX interaction | O15151+Q00987 | SaOS-2 split-luciferase Mdm2/MdmX complementation, luminescence | inhibition, % at 8 µM | hit rate 3% among 330,000 | AID 485346;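 active = inhibition of at least 50% at 8 µM in the primary screen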
Target sequence (O15151 whole entry, looked up): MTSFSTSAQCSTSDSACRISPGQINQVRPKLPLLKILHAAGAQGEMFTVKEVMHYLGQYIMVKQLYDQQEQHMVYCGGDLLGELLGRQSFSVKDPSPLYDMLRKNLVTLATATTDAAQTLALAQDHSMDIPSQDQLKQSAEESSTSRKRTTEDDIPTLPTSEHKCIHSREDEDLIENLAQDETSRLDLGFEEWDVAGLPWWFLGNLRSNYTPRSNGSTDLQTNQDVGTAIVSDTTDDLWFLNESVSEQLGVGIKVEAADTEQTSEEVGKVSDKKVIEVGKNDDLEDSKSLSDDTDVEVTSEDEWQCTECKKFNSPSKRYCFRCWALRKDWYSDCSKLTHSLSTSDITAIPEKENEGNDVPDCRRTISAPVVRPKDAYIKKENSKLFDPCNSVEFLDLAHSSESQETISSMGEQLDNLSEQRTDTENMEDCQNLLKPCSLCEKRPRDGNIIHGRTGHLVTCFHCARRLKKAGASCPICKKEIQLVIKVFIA
Target sequence (Q00987 whole entry, looked up): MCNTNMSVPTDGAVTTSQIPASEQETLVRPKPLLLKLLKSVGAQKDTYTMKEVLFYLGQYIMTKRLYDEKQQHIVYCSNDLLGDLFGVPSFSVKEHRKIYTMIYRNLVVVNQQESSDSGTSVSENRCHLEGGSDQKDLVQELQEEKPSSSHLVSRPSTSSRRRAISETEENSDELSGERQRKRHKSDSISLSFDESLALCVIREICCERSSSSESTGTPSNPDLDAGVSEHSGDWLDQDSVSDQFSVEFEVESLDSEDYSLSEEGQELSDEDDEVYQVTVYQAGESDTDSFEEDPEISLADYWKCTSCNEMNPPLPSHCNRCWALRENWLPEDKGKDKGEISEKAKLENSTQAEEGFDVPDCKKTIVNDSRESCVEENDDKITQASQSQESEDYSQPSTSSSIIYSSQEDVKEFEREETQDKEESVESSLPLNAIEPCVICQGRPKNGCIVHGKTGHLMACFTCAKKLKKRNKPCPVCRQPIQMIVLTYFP
Mdm2 MdmX conf = confirmation of human Mdm2/MdmX interaction inhibitors; inhibition, % at 8 µM; Mdm2-MdmX binding, luminescent assay; hit rate 55% among 10,000; shares compounds with Mdm2-MdmX inh; in the data active = inhibition above about 40%
Full FLuc ctr = counter-screen for Mdm2/MdmX inhibitors: full-length luciferase | shares compounds with Mdm2-MdmX inh | SaOS-2 full-length luciferase counterscreen, luminescence | inhibition, % at 8 µM | hit rate 77% among 6,200 | AID 504607;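 active = mean inhibition at 8 µM reaching about 37%, which flags the compound as non-specific, limit read from the data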;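 also: p53-null SaOS-2 cells with luciferase driven by a doxycycline-inducible promoter; compound on cells about two nights before reading with doxycycline added after day one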
Each line names hits and unclear results; the compound was inactive in the other large screens (follow-up assays come after a bar, where shown). This is a sample that favours compounds with a hit; in the whole collection about 4.9% have one here.

CC(=O)Nc1cccc(C(=O)/C=C/c2ccc(/C=C/C(=O)c3cccc(NC(C)=O)c3)cc2)c1	CSC inhib 77, Mdm2-MdmX inh 98 | Mdm2 MdmX conf inactive
CCN(CC)c1ccc(-c2nn3c(-c4ccccc4OC)nnc3s2)cc1	CSC inhib 93, PP1 counter 16, Mdm2-MdmX inh 76 | Mdm2 MdmX conf 65 | Full FLuc ctr 73
CCCN(CCC)CCCNC(=S)Nc1ccc2nc(N3CCN(CC)CC3)cc(C)c2c1	Mdm2-MdmX inh 53 | Mdm2 MdmX conf inactive
COc1ccc(-c2cn(-c3ccc(C)c(C)c3)c(=S)[nH]2)cc1OC	none (no result: Calb FLC)
CCCC[C@@H](CNC)NC[C@H](NCCCCC1CCCCC1)C(C)C	Mdm2-MdmX inh 98.5 (no result: Beta cell apopt) | Mdm2 MdmX conf 43.1 | Full FLuc ctr 64.5
CCOC(=O)c1sc(NC(=O)c2c(CC)noc2C)nc1C	none (no result: Calb FLC, CSC inhib)
CC(=O)Cc1cc(O)c2ccccc2c1OC(=O)c1ccccc1	none (no result: Beta cell apopt)
CCC1=C(c2ccc(C)cc2)S(=O)(=O)N=C1N1CCC(C(=O)NCCCN2CCCCC2)CC1	none
O=S(=O)(Nc1ccc(O)c2ccccc12)c1ccc(F)cc1	none
C=CCSc1nc2ccccc2n1C(=O)/C=C/c1cc(OC)c(OC)c(OC)c1	Mdm2-MdmX inh 100 (no result: CSC inhib) | Mdm2 MdmX conf 95 | Full FLuc ctr inactive
CCOc1ccc(-n2cnc3sc(C)c(C)c3c2=O)cc1	none
c1ccc(Nc2nc(N3CCCCC3)nc(N3CCCCC3)n2)cc1	none
COc1cccc(CNC(=O)c2ccc(NC(=O)C3=CSCCO3)cc2)c1	none
Cc1cc(-n2c(=O)c(C#N)cc3c(=O)n4ccccc4nc32)no1	none
COCCCNC(=O)c1ccc(Cn2c(=O)c3ccccc3n(Cc3ccc(C)cc3)c2=O)cc1	Mdm2-MdmX inh 56 | Mdm2 MdmX conf inactive
Cc1cc(C(=O)CSc2nnc(N)s2)c(C)n1Cc1cccs1	none
COc1ccc(S(=O)(=O)Nc2ccccc2C(N)=O)cc1OC	none
COCCn1c(C)cc(C2=NNC(=Nc3ccccc3F)SC2)c1C	Mdm2-MdmX inh 73.4 | Mdm2 MdmX conf 87.8 | Full FLuc ctr inactive
COC(=O)c1ncccc1SC	none
COc1ccc(NC(=O)Nc2ccc3c(c2)N(C)C(=O)CS3)cc1Cl	Mdm2-MdmX inh 59 (no result: Beta cell apopt) | Mdm2 MdmX conf 42 | Full FLuc ctr 53
COc1cc2c3nnc(-c4ccc(F)cc4)c-3cn(Cc3cccc(F)c3)c2cc1OC	Mdm2-MdmX inh 89 (no result: Calb FLC) | Mdm2 MdmX conf 100 | Full FLuc ctr 50
Cc1ccc(-c2nc(-c3ccccn3)no2)cc1	Mdm2-MdmX inh 85.5 | Mdm2 MdmX conf 86.0 | Full FLuc ctr 52.8
O=C(CCN1CCOCC1)N1c2ccccc2Sc2ccc(Cl)cc21	none
O=C(Cc1n[nH]c(=O)c2ccccc12)OCC(=O)c1ccc2c(c1)OCCO2	Mdm2-MdmX inh 55.3 | Mdm2 MdmX conf 68.0 | Full FLuc ctr 93.7
COc1ccc(CC(=O)NNc2ncnc3c2cnn3-c2ccc(C)cc2)cc1OC	none
COc1ccc(N(CC(=O)N2CCOCC2)S(C)(=O)=O)cc1	none
O=S(=O)(NCCc1ccc(F)cc1)c1ccc(F)cc1Br	none (no result: Beta cell apopt, Calb FLC, CSC inhib, PP5 primary, PP1 counter)
Cc1sc2ncnc(N3CCC(C(=O)N(C)CC(=O)Nc4ccc(Cl)c(C(F)(F)F)c4)CC3)c2c1C	CSC inhib 96, Mdm2-MdmX inh 81 (no result: Beta cell apopt) | Mdm2 MdmX conf 55 | Full FLuc ctr inactive
O=C(NC(=S)N1CCOCC1)c1cn(-c2ccccc2)nc1-c1ccccc1	none (no result: Calb FLC, CSC inhib)
COc1ccc(-c2cc(-c3ccccc3)nc(NN)n2)cc1OC	none
Cc1cc(C)cc(OCc2nc3ncc(Br)cc3[nH]2)c1	Mdm2-MdmX inh 81.2 | Mdm2 MdmX conf 73.7 | Full FLuc ctr inactive
Cc1ccc(NC(=S)NNC(=S)Nc2ccc(C)cc2C)cc1	Mdm2-MdmX inh 71 | Mdm2 MdmX conf 52 | Full FLuc ctr 94
COc1ccc(NC2=NCC(=O)N2Cc2cccs2)cc1	Mdm2-MdmX inh 55 | Mdm2 MdmX conf inactive
O=C(CSc1nnnn1-c1ccccc1)Nc1nsc(-c2ccccc2)n1	Mdm2-MdmX inh 84 | Mdm2 MdmX conf 81 | Full FLuc ctr inactive
COC(=O)c1ccc(/C=N/Nc2nc(-c3ccccc3)cs2)cc1	none (no result: CSC inhib)
CC(C)n1c(SCC(=O)Nc2nncs2)nnc1-c1ccco1	none
O=C1CN2NC(=S)N(c3ccccc3)C2=CN1c1ccc(Cl)cc1	none
Cn1c2ccccc2c(=O)c2c(=O)n(C3CCCCC3)c(-c3ccco3)nc21	Mdm2-MdmX inh 80 (no result: Beta cell apopt) | Mdm2 MdmX conf 66 | Full FLuc ctr 90
Cc1ccc(S(=O)(=O)c2nnn3c2nc(Nc2cccc(C)c2)c2ccccc23)cc1	Calb FLC inconclusive, Mdm2-MdmX inh 53.9 (no result: Beta cell apopt) | Mdm2 MdmX conf inactive
Cc1cc(C(=O)CCl)c(C)n1-c1cccc([N+](=O)[O-])c1	Mdm2-MdmX inh 69 | Mdm2 MdmX conf inactive | Full FLuc ctr 60
Fc1ccc(Nc2nc(-c3ccncc3)nc3ccccc23)cc1F	Mdm2-MdmX inh 82.2 | Mdm2 MdmX conf 81.0 | Full FLuc ctr 64.0
Cc1ccccc1C(=O)Nc1ccc(C(=O)N/N=C/c2ccc(O)c(Br)c2)cc1	none
Cc1ccccc1NC(=O)c1ccc(Cl)c(NC(=O)c2cccnc2)c1	none
COc1ccc([N+](=O)[O-])c(S(=O)(=O)c2ccc(Cl)cc2)n1	Beta cell apopt 83, Mdm2-MdmX inh 97 | Mdm2 MdmX conf 95 | Full FLuc ctr 52
COc1ccc(OC)c(/C=N/N(CCC#N)C2=NS(=O)(=O)c3ccccc32)c1	none
Cc1ccc(CNC(=O)CN(C)S(=O)(=O)c2ccc3c(c2)n(C)c(=O)c(=O)n3C)cc1	none
Cn1c(=O)c2c([nH]c(OCc3ccc(Cl)cc3Cl)[n+]2Cc2ccc(F)cc2)n(C)c1=O	Mdm2-MdmX inh 57 | Mdm2 MdmX conf inactive
COc1cc(C(=O)Nc2ccc3c(c2)N(C(=O)CCN(C)C)c2ccccc2CC3)cc(OC)c1OC	Mdm2-MdmX inh 61 | Mdm2 MdmX conf 41 | Full FLuc ctr 100
c1ccc(-c2nc(-c3ccccn3)no2)cc1	none
O=C(/C=C/c1cccs1)c1cc(Br)ccc1OC(=O)N1CCOCC1	Mdm2-MdmX inh 53 | Mdm2 MdmX conf inactive
CCNC(=O)COC(=O)c1cccc(Br)c1	none
O=C(NNC(=O)c1cccc2ccccc12)c1ccccc1O	Mdm2-MdmX inh 52 | Mdm2 MdmX conf 42 | Full FLuc ctr 60
C=CCn1nnc2sc3c(c2c1=O)CCC(C)C3 (stereo not drawn)	none
